Here are results for eight molecules from PubChem BioAssay (NCI).

What all share (assay): NCI-60 one-dose screen, 48 h (100 = growth as untreated, 0 = no growth, -100 = all killed)
Details in all cases: 10 µM unless noted

In experiment [1] the test system is NCI-H23 lung.
For experiment [2], the system named is NCI-H226 lung.
Experiment [3] has as its system NCI-H322M lung.
In experiment [4] the test system is HOP-62 NSCLC.
Experiment [5] deals with NCI-H460 lung.
For experiment [6], the system named is HOP-92 NSCLC.
Experiment [7] concerns NCI-H522 lung.
Experiment [8] deals with A549/ATCC NSCLC.
The test system of experiment [9] is 786-0 renal.
Experiment [10] deals with COLO 205 colon.
In experiment [11] the test system is DU-145 prostate.
For experiment [12], the system named is K-562 leukemia.
Experiment [13] deals with MALME-3M melanoma.
Experiment [14] has as its system MDA-MB-231 breast.
Experiment [15] concerns RXF 393 renal.
Experiment [16] relates to SF-268 CNS.
Experiment [17] relates to SF-295 CNS.
For experiment [18], the system named is SF-539 CNS.
Experiment [19] relates to UACC-257 melanoma.
The subject of experiment [20] is M14 melanoma.

The panel holds about 83,000 compounds, 20% with a hit somewhere; the sample as a whole holds those more often.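 Compound tested at a single concentration for 48 hours in 96-well plates; a percent growth value below 10 was scored as active.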 A number with no mark means an inactive call. Calls of active or inactive are those of the source.

Regarding `COc1cc(OC)cc(C(=O)Nc2cc(-c3cccnc3)nc(NCCCN3CCOCC3)n2)c1`, the growth was 91.7% in experiment [1]; 85.7% in experiment [2]; 90.9% in [3]; 87.8% in experiment [4]; 95.3% in experiment [5]; 67.7% in [6]. The growth in [7] was 92%; in experiment [8], 92.6%; in experiment [9] it was 84%; in experiment [10], 94.3%; in experiment [11] it was 104%; in experiment [12], 74.1%. Also, the growth in [13] was 110%; in [14], 79.6%; in experiment [15], 93.9%; in experiment [16], 94.1%; in experiment [17] it was 101%; in [18] it was 91.1%. Besides, the values for the growth in experiment [19] and in experiment [20] were 88.6% and 104%, respectively.

`CCc1ccc(-c2ccc(COc3ccc(CC4SC(=O)NC4=O)cc3)cc2)cc1` (stereo not given): the growth in [1] is 52.2%; in experiment [2] it was 84.5%; in experiment [3], 89.8%; in [4], 84.5%; in experiment [5] it was 79.3%; in [6], 60.7%. In addition, the growth in experiment [7] is 45.5%; in experiment [8], 64.8%; in experiment [9], 78.1%; in experiment [10] it was 99.9%; in [11] it was 88.8%; in [12], 34.8%. Also, the growth in [13] was 67.3%; in [14] it was 77.3%; in experiment [15], 102%; in experiment [16], 76.7%; in experiment [17], 75.8%; in experiment [18], 77%. For the same molecule, the values for the growth in experiment [19] and in experiment [20] were 86.3% and 79.6%, respectively.

Consider `CCOC(=O)c1nn(C2CCCCO2)c2ccc(NC(=O)CN3CCOCC3)cc12` (stereo not given), for which the growth in experiment [1] was 99.7%; in experiment [2] it was 106%; in [3] it was 95.7%; in experiment [4], 100%; in [5] it was 101%; in [6], 108%. The growth is 106% in experiment [7]; 106% in [8]; 98.3% in experiment [9]; 118% in experiment [10]; 107% in experiment [11]; 90.4% in experiment [12]. Also, the growth in experiment [13] is 104%; in [14], 102%; in [15], 122%; in experiment [16] it was 97.5%; in [17], 101%; in experiment [18], 98.1%. Moreover, the growth was 98.8% in experiment [19] and 102% in experiment [20].

Take `CO[C@H]1CC[C@@]2(C)C(=CC[C@H]3[C@@H]4C[C@H](O)C[C@@]4(C)CC[C@@H]32)C1`: the growth was 67.8% in experiment [1]; 82.4% in [2]; 91.3% in experiment [3]; 62.4% in experiment [4]; 42.9% in experiment [5]; 35.6% in experiment [6]. Besides, the growth in [7] was 71.6%; in experiment [8], 81.9%; in experiment [9], 61.5%; in experiment [10], 61.5%; in [11], 42.1%; in experiment [12], 20.7%. The growth in experiment [13] is 52.1%; in experiment [14] it was 56.2%; in experiment [15], 58.5%; in [16], 49.2%; in [17] it was 40.8%; in [18], 38%. For the same molecule, the growth is 65.2% in [19] and 36.6% in experiment [20].

As to `O=C1NC(=O)C(Cc2ccc(OCc3ccc(-c4cc(F)c(F)c(F)c4)cc3)cc2)S1` (stereo not given), the growth is 80.9% in [1]; 82.5% in experiment [2]; 92.4% in experiment [3]; 91.7% in experiment [4]; 92% in experiment [5]; 98.2% in experiment [6]. Besides, the growth is 49.5% in experiment [7]; 73.2% in experiment [8]; 95.5% in experiment [9]; 97.6% in experiment [10]; 95.1% in experiment [11]; 65% in experiment [12]. The growth in experiment [13] is 93%; in [14], 76.7%; in [15], 102%; in experiment [16] it was 78.5%; in experiment [17], 85.7%; in experiment [18] it was 85%. Also, the results for the growth in [19] and in experiment [20] were 90.7% and 94.8%, respectively.

In the case of `CC[C@]1(O)CC2CN(CCc3c([nH]c4ccccc34)[C@@](C(=O)OC)(c3cc4c(cc3OC)N(C=O)[C@H]3[C@@](O)(C(=O)OC)[C@H](OC(C)=O)[C@]5(CC)C=CCN6CC[C@]43[C@@H]65)C2)C1` (stereo not given in full), the growth was 21.5% in [1]; 2.28% (active) in experiment [2]; 59.8% in [3]; 16.9% in [4]; 3.19% (active) in experiment [5]; 25.4% in experiment [6]. The growth in experiment [7] is -21.5% (active); in [8], 16.7%; in experiment [9], 16.8%; in [10], -61.1% (active); in experiment [11], -46.8% (active); in experiment [12], 14.7%. The growth in experiment [13] is 54.7%; in experiment [14], -31.3% (active); in experiment [15], 65.2%; in experiment [16], 3.28% (active); in experiment [17], 6.3% (active); in experiment [18], 5.55% (active). For the same molecule, the figures for the growth in experiment [19] and in [20] were 53.8% and 4.87% (active), respectively.

With `Cc1nc(-c2ccccc2)sc1CC#N`, the growth in experiment [1] was 106%; in experiment [2], 93.1%; in [3], 101%; in [4], 102%; in experiment [5], 103%; in experiment [6] it was 99.2%. Further, the growth is 94.6% in experiment [7]; 100% in experiment [8]; 104% in experiment [9]; 122% in [10]; 116% in experiment [11]; 94.2% in [12]. In addition, the growth in experiment [13] was 128%; in experiment [14] it was 116%; in experiment [15], 118%; in experiment [16] it was 106%; in experiment [17], 101%; in experiment [18] it was 111%. In addition, the growth in experiment [19] was 123%; in experiment [20] it was 125%.

On to `Cn1cc(-c2nnc(-c3cn(C)c4ncccc34)o2)c2ccccc21`, for which the growth in experiment [1] is 51.3%; in experiment [2] it was 64.9%; in experiment [3], 75.8%; in [4], 32.6%; in experiment [5], 23.7%; in [6] it was 7.94% (active). The growth is 21.3% in [7]; 36% in [8]; 59.7% in experiment [9]; 25.7% in [10]; 60% in [11]; 10.3% in [12]. For the same molecule, the growth in experiment [13] was 19.3%; in [14] it was 38.5%; in [15], 10%; in experiment [16], 51.1%; in [17], 13.1%; in experiment [18], 27.7%. Moreover, the growth in [19] is 73.6%; in experiment [20] it was 35.5%.
